According to the supplement of paper PMC10849652:
Of roughly 8,800 targets only a part is listed; those with a hit were picked by preference. About 0.5% of all pairs of compound and target were hits. Values without a mark were called inactive.

How the values were obtained:
Test in all cases: log2 fold change, soluble protein after heating vs DMSO (PISA); higher = thermal stabilisation; K562 lysate, 10 uM; active = over 0.2 and 3.5 SD of the protein, either way, in both replicates (recomputed)
[1] = compound: C=CC(=O)N1CCC[C@@H](n2nc(-c3ccc(Oc4ccccc4)cc3)c3c(N)ncnc32)C1 [ibrutinib]
Procedure, shortened: (§1)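 A 30 min treatment with 10 μM compound was applied to crude K562 extract at 1 mg/mL protein in PBS pH 7.4 with 1 mM MgCl2. Heating for 3 min spanned 48°C-58°C, after which aliquots were pooled, adjusted to 0.5% NP-40 at 4°C and spun at 21,000xg for 90 min. TMTpro 16plex LC-MS/MS of the supernatant, with channel sums equalised, gave values recorded as log-two fold change in thermal stability against solvent controls, from duplicates.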

[2] = compound: CC(=O)c1cnc2ccc(-c3cc(Cl)c(O)c(Cl)c3)nc2c1N[C@H]1CC[C@H](CN(C)C)CC1
Procedure, shortened: as §1

[3] = compound: CC(C)(C)Cn1c(N)nc2ccc(-c3[nH]c(C(C)(C)C)nc3-c3ccc(F)cc3)nc21 [ralimetinib]
Procedure, shortened: as §1

[4] = compound: CC(C)(O)CC(=O)NCCn1ccc2ncnc(Nc3ccc(Oc4cccc(C(F)(F)F)c4)c(Cl)c3)c21
Procedure, shortened: as §1

[5] = compound: CC(C)C1=C2N=C(C=C(N2N=C1)NCC3=CC=CC=C3)NCCCCCCN
Procedure, shortened: as §1

[6] = compound: CC1=C(C(CC(=O)N1)C2=CC=C(C=C2)C(F)(F)F)C(=O)NC3=C(C=C4C(=C3)C=NN4)F
Procedure, shortened: as §1

[7] = compound: CC1=C(C2=C(C=C1)C(=O)C3=CC=CC=C3N2CCCN)C
Procedure, shortened: as §1

[8] = compound: CC1=C(C=C(C=C1)NC(=O)C2=CC(=CC=C2)C(C)(C)C#N)NC3=CC4=C(C=C3)N=CN(C4=O)C
Procedure, shortened: as §1

[9] = compound: CC1=C(C=C(C=C1)NC(=O)C2=CC(=CC=C2)N(C)C)NC(=O)C3=CC=C(C=C3)O
Procedure, shortened: as §1

[10] = compound: CC1=CC=C(C=C1)SC2=C3C=C(SC3=CN=C2)C(=O)N
Procedure, shortened: as §1

Chain of UniProt Q9Y487 (Q9Y487 whole entry, looked up): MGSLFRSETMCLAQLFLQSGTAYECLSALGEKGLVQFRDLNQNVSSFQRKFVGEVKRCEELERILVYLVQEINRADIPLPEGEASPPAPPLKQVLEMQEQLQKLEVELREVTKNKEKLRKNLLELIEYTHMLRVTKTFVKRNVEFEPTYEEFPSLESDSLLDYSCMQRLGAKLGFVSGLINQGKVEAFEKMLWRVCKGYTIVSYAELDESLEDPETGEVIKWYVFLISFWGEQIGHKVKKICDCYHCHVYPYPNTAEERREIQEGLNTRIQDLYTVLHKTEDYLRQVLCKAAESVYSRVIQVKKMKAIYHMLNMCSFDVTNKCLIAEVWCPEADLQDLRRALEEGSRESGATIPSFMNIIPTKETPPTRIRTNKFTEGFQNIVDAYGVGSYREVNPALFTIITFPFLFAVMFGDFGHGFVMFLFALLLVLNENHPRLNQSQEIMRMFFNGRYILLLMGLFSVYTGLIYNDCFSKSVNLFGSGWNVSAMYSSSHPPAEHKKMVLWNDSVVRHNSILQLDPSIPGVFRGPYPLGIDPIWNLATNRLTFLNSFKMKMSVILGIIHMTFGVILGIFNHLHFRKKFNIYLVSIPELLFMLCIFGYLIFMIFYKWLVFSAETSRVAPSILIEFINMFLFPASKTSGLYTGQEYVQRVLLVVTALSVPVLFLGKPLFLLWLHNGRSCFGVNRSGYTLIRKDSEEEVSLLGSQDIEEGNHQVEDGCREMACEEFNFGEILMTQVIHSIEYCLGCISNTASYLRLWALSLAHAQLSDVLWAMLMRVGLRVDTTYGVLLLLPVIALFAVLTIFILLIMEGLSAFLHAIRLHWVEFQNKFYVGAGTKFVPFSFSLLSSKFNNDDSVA
Chain of UniProt A6NDU8 (A6NDU8 whole entry, looked up): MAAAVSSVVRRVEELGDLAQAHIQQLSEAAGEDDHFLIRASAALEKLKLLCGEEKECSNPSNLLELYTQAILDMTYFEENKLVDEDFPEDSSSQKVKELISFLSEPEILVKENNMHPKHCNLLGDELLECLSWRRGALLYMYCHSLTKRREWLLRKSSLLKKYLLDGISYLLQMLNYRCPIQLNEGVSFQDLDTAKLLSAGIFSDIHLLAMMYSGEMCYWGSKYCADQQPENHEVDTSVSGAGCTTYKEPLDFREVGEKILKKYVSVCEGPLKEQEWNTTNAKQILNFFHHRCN
Chain of UniProt O60566 (O60566 whole entry, looked up): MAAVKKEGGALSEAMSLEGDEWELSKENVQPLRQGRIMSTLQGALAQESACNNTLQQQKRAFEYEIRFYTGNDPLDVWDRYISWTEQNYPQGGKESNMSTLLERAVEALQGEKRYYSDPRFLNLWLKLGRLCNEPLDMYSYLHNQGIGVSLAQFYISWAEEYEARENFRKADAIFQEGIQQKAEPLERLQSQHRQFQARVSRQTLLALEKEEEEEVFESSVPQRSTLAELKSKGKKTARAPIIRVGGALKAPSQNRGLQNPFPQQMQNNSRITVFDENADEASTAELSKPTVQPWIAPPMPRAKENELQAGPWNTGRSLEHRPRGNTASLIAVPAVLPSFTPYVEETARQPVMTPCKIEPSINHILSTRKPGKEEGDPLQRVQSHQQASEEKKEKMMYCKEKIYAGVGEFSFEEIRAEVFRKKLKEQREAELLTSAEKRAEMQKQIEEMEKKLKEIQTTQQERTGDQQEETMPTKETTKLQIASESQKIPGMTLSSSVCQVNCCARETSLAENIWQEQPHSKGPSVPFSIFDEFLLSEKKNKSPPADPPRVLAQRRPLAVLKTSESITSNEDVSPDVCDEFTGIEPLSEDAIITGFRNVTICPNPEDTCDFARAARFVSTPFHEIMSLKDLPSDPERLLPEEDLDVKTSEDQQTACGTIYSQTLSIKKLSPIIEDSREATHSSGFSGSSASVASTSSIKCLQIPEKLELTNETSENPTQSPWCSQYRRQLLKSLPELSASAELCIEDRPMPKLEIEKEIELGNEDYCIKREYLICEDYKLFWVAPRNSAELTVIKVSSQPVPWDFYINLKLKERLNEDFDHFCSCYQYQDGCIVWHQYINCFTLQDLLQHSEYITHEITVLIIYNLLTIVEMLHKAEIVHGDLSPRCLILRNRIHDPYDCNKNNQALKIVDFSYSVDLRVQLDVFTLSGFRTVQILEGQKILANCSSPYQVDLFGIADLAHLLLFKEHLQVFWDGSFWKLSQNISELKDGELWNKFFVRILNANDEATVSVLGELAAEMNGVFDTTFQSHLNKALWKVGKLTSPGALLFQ
Chain of UniProt Q9UL45 (Q9UL45 whole entry, looked up): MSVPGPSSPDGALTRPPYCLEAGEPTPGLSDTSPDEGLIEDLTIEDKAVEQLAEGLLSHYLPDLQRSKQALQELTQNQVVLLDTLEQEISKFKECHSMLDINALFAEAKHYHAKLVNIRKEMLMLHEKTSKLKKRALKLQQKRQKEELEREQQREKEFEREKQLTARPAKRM
Chain of UniProt P42574 (P42574 whole entry, looked up): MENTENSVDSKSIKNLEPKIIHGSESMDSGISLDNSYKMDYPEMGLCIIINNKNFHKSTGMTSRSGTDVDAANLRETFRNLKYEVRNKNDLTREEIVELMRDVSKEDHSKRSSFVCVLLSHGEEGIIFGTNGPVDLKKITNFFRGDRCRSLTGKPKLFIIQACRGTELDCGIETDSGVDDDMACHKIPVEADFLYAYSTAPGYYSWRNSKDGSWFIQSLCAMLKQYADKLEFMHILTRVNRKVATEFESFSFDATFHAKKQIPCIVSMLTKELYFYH
Chain of UniProt Q6P4E1 (Q6P4E1 whole entry, looked up): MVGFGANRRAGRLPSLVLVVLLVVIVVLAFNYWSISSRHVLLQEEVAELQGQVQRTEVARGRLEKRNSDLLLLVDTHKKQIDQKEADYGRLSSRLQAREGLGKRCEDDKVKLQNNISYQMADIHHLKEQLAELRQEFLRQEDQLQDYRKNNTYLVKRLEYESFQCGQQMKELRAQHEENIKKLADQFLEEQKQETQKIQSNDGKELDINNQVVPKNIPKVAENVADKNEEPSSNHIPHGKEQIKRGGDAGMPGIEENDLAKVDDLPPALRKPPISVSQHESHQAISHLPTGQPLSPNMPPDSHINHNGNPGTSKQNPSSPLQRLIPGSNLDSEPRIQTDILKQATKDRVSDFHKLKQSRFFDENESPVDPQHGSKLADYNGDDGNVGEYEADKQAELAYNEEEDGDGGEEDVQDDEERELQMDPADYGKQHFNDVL
Chain of UniProt Q6PJG6 (Q6PJG6 whole entry, looked up): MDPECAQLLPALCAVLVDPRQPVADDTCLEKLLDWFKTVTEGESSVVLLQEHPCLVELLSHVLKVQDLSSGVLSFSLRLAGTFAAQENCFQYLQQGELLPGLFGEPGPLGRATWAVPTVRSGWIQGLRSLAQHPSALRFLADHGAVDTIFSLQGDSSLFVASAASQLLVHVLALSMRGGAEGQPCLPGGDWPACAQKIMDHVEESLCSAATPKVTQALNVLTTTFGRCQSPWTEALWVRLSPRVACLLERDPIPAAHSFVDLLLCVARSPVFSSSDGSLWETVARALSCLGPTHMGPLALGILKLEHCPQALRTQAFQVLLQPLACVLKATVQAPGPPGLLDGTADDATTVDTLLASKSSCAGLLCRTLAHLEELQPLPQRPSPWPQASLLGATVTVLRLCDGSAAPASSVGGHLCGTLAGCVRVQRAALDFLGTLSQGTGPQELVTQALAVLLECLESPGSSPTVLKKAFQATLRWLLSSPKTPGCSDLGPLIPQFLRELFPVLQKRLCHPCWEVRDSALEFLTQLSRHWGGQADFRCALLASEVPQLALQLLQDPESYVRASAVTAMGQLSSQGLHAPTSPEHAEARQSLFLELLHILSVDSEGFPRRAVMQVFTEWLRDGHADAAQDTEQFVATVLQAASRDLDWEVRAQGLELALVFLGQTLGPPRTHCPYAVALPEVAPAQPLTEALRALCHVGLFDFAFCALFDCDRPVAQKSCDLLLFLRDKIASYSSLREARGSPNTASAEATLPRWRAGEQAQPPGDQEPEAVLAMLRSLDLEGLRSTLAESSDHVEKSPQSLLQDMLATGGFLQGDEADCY
Chain of UniProt O75808 (O75808 whole entry, looked up): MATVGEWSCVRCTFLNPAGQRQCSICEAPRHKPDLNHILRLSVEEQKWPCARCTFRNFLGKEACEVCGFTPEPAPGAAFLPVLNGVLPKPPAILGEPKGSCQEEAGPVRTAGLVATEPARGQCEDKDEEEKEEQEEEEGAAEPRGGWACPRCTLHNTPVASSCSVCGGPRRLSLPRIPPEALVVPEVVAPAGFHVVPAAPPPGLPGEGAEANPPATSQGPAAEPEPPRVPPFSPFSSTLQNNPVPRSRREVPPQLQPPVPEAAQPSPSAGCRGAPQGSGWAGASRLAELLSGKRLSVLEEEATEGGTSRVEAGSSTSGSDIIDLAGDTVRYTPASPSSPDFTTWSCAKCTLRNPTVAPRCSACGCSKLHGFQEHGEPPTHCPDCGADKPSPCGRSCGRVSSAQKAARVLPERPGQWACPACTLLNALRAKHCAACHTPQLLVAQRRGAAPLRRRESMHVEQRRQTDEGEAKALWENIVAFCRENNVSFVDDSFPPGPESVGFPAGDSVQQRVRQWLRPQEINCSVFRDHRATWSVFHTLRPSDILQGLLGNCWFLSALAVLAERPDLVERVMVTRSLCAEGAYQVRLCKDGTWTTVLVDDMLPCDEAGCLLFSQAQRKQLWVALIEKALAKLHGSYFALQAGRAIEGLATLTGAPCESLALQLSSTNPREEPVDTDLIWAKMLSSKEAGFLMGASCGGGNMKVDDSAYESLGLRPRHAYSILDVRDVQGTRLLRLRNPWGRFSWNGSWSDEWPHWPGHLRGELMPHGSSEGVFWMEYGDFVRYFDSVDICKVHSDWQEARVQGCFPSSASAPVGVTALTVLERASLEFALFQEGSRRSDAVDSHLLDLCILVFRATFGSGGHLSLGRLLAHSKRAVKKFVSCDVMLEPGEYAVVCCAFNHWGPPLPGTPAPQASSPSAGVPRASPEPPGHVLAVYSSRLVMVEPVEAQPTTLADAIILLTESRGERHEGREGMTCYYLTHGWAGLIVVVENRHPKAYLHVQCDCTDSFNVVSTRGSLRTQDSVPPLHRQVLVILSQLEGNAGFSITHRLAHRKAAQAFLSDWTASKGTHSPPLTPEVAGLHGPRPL

| Target | log2 fold change [1] | log2 fold change [2] | log2 fold change [3] | log2 fold change [4] | log2 fold change [5] | log2 fold change [6] | log2 fold change [7] | log2 fold change [8] | log2 fold change [9] | log2 fold change [10] |
| --- | --- | --- | --- | --- | --- | --- | --- | --- | --- | --- |
| ATP6V0A2 (UniProt Q9Y487) | 0.016 | -0.017 | 0 | -0.073 | -0.077 | 0.007 | -0.014 | 0.041 | -0.032 | 0.012 |
| CDK9 isoform 2 (UniProt P50750) | -0.042 | 0.269 | 0.013 | 0.026 | -0.092 | -0.026 | -0.021 | -0.032 | 0.004 | -0.021 |
| BNIP1 (UniProt Q12981) | 0.038 | 0.005 | 0.01 | -0.011 | 0.051 | 0.046 | 0.005 | 0.002 | 0.024 | 0.012 |
| CASP6 (UniProt P55212) | -0.029 | 0.034 | 0.074 | 0.011 | -0.042 | -0.012 | 0.005 | -0.003 | -0.02 | -0.008 |
| CARD11 (UniProt Q9BXL7) | -0.097 | -0.023 | -0.02 | 0.003 | -0.075 | -0.041 | 0.025 | 0.01 | 0.051 | -0.143 |
| CEPT1 (UniProt Q9Y6K0) | 0.011 | 0.061 | 0.009 | -0.003 | 0.032 | 0.004 | -0.008 | 0.026 | 0 | 0.024 |
| CHCHD1 (UniProt Q96BP2) | -0.004 | 0.021 | 0.047 | -0.101 | -0.059 | 0 | -0.081 | -0.014 | -0.032 | -0.055 |
| C5orf51 (UniProt A6NDU8) | 0.052 | -0.008 | 0.001 | -0.027 | 0.014 | -0.005 | 0.004 | 0.042 | 0.042 | -0.001 |
| CAMLG (UniProt P49069) | -0.019 | -0.003 | 0.084 | -0.023 | 0.009 | -0.068 | -0.024 | -0.028 | 0.004 | -0.012 |
| BRAT1 (UniProt Q6PJG6) | 0.002 | 0.013 | 0.005 | -0.038 | -0.001 | -0.028 | 0 | -0.006 | -0.015 | 0.019 |
| CASP3 (UniProt P42574) | 0.028 | -0.004 | 0.009 | 0.012 | -0.048 | -0.047 | -0.026 | 0.025 | -0.02 | -0.01 |
| CAMK2B (UniProt Q13554) | 0.092 | 0.023 | 0.028 | 0.045 | 0.075 | -0.035 | -0.018 | -0.005 | 0.046 | -0.032 |
| CASC4 (UniProt Q6P4E1) | 0.001 | -0.032 | -0.029 | -0.008 | -0.012 | -0.055 | 0.057 | -0.016 | 0.029 | -0.036 |
| CDK5RAP3 isoform 4 (UniProt Q96JB5) | -0.01 | -0.001 | -0.022 | -0.022 | -0.016 | 0.004 | 0.013 | 0.025 | 0.017 | 0.014 |
| ATG4A (UniProt Q8WYN0) | 0.032 | -0.006 | 0.011 | -0.051 | -0.055 | -0.006 | -0.004 | 0.053 | 0.021 | -0.014 |
| CAPN15 (UniProt O75808) | 0.037 | -0.065 | 0.09 | 0.008 | -0.002 | 0.025 | 0.019 | 0.086 | 0.007 | 0.046 |

| Target | log2 fold change [1] | log2 fold change [2] | log2 fold change [3] | log2 fold change [4] | log2 fold change [5] | log2 fold change [6] | log2 fold change [7] | log2 fold change [8] | log2 fold change [9] | log2 fold change [10] |
| --- | --- | --- | --- | --- | --- | --- | --- | --- | --- | --- |
| CARS isoform 3 (UniProt P49589) | -0.012 | 0.015 | -0.016 | 0.033 | -0.016 | -0.001 | 0.015 | -0.032 | 0.009 | 0.016 |
| BCKDHB (UniProt P21953) | -0.102 | 0.025 | 0.003 | -0.01 | -0.037 | 0.016 | -0.022 | -0.078 | 0.071 | 0.024 |
| CCPG1 isoform 5 (UniProt Q9ULG6) | 0.021 | -0.014 | 0.08 | 0.013 | 0.014 | -0.004 | -0.058 | -0.026 | -0.029 | -0.102 |
| C18orf32 (UniProt Q8TCD1) | 0.069 | -0.014 | 0.053 | -0.048 | -0.069 | -0.078 | -0.021 | 0.074 | -0.056 | 0.032 |
| CAD (UniProt P27708) | -0.009 | -0.016 | 0.03 | -0.002 | 0.005 | -0.005 | 0.026 | 0.009 | 0.009 | 0.018 |
| AURKAIP1 (UniProt Q9NWT8) | -0.055 | -0.095 | -0.363 | -0.222 | 0.021 | 0.029 | -0.012 | 0.135 | -0.417 (active) | -0.013 |
| ATM (UniProt Q13315) | 0.027 | 0.253 (active) | 0.013 | -0.021 | 0.04 | 0.002 | -0.027 | -0.014 | -0.015 | -0.013 |
| BCR (UniProt P11274) | -0.026 | 0.037 | 0.025 | -0.025 | 0.014 | -0.001 | -0.032 | 0.025 | 0 | 0.017 |
| BOLA2 (UniProt Q9H3K6) | -0.01 | 0.02 | -0.025 | 0.008 | -0.025 | -0.059 | 0.038 | -0.029 | -0.022 | 0.039 |
| CDC40 (UniProt O60508) | 0.02 | 0.034 | -0.219 (active) | 0.016 | -0.115 | 0.084 | -0.019 | 0.056 | 0.136 | -0.028 |
| BUB1B isoform 3 (UniProt O60566) | 0.035 | -0.007 | 0.001 | 0.021 | 0.003 | -0.001 | 0.004 | -0.028 | 0.003 | 0.001 |
| CENPQ (UniProt Q7L2Z9) | 0.009 | 0.162 | 0.029 | -0.002 | 0.005 | 0.097 | -0.153 | -0.057 | -0.075 | 0.013 |
| BLOC1S6 (UniProt Q9UL45) | 0.156 | -0.07 | 0.015 | 0.061 | -0.029 | 0.014 | -0.033 | -0.001 | -0.017 | 0.012 |
| ATXN2 (UniProt F8WB05) | -0.538 | -0.104 | 0 | 0.033 | 0.037 | – | 0.006 | 0.119 | -0.044 | 0.048 |
| CASP7 isoform 3 (UniProt P55210) | 0 | 0.125 | -0.118 | -0.012 | -0.123 | -0.029 | -0.161 | 0.043 | -0.124 | -0.052 |
